# Experimental data from PubChem BioAssay AID1508600 (Functional Genomics Laboratory (NCATS/FGL), 2020).
# Out of some 53,000 sequences screened, about 3,700 (7%) were called active.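 How the source made its calls: active means gene knockdowns whose robust z-score for IL-1 alpha signal is at least 2 or at most -2, so actives lie on both sides; inactive means the rest.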 Only a selection was taken, and actives are over-represented in it overall.
# Assay: Components of the Cytosolic LPS Sensing Pathway: Gene Identification via Genome-wide siRNA Screen
# Details: RAW264.7 macrophages, IL-1a HTRF, actives lie on both sides, screened at 100 nM (by protocol), cells primed 5 h with Pam3CSK4 first
# Source text: Non-canonical inflammasome activation by cytosolic LPS is a critical component of the host response to Gram-negative bacterial infection, however we lack a comprehensive understanding of the cellular processes that control this pathway. Here we describe a genome-wide siRNA screen to identify genes regulating the mouse macrophage IL-1 alpha response to cytosolic LPS.
# RAW264.7 cells were maintained in complete DMEM media, comprising DMEM with 4.5 g/L glucose, 10% FBS (Gemini Bio-Products, West Sacramento, CA), 2 mM Glutamine (Lonza) and 20 mM HEPES (Lonza), hereafter complete DMEM.
# The RNAi screen was conducted in 384-well format using the Ambion Silencer Mouse Genome siRNA Library (#4391425), which consists of three unique, nonoverlapping, nonpooled siRNAs for each of 17,000 gene targets. siRNA reagents ([…]) were stamped into 384-well white flat-bottom microplates (Corning, 3570) using a Velocity11 VPrep liquid handling system (Agilent) integrated into a BioCel robotic platform (Agilent) in columns 1-22, leaving columns 23-24 empty for negative (Ambion, Negative control #1) and positive (mouse Casp4) controls, respectively. The median value of each plate's negative control column was used to normalize sample wells, and the positive control was used to assess transfection efficiency and assay performance.
# Lipofectamine RNAiMAX Transfection Reagent ([…]; Invitrogen) was added in […] serum-free, antibiotic-free media to plate wells using a Thermo Scientific Matrix WellMate and Microplate Stacker. Plates were incubated for 45 min at room temperature to allow for the sufficient formation of siRNA-lipid complexes. Cells were seeded at a density of 1x10^4 cells per well in 20 microL media containing 20% (vol/vol) FBS without antibiotics. The final concentration of siRNA in each well was 100 nM. Cells were cultured for 48h at 37 degrees C in 5% CO2 before addition of […] of TLR ligand Pam3CSK4 for 5 hours. The medium was then removed, replaced with […] growth media and cell were transfected with […] of LipidA and TransIT-TKO (Mirus) for 24 hour. At the end of the LipidA treatment, […] of supernatant was transferred to a 384 Greiner Bio-one non-binding low volume plate and […] of IL-1a HTRF reagent (Cisbio, 62MIL1APEH) was added and incubated at room temperature overnight. The plates were read on an EnVision plate reader (PerkinElmer). Cell viability was measured by adding 20ul Cell Titer Glo to the original plate and running a luminescence read on the EnVision. The quantified IL-1a signal for each siRNA gene-targeted well was divided by the median of the negative control wells and multiplied by 100 to achieve a negative control normalized value for each well/siRNA. This normalized value was then used to generate a robust z-score by first taking the log of each value and then by subtracting the median and dividing by the […].
row,Sequence,z-score
1,GCUUAACUAGUAUCCUAUGTT against Tas2r135,-0.228 (inactive)
2,GGCCUUAGUUUAUACAUGUTT against Dusp18,0.628 (inactive)
3,GGCAAAGUGUCCCUCCGAATT against Skint7,2.06 (active)
4,GGAAGACAUCAAGAUGUAATT against Rp1l1,-1.28 (inactive)
5,GGGAAUCUGAUGAAGAUGGTT against Grin3b,-1.56 (inactive)
6,CGUCCAGUAUACGCUGGUUTT against Cdc45,5.41 (active)
7,GGUUGUGAGCUAACAAUGGTT against B430209F14Rik,1.25 (inactive)
8,CCGCUUUCUUGCCAUUCACTT against Olfr576,-0.266 (inactive)
9,GGCCUAAUUUCCUCUAAUATT against Padi1,0.452 (inactive)
10,CCACUGGACAGGAACAAAGTT against Rims1,-1.2 (inactive)
11,GGAAAAAAAUGCUGUAUACTT against Insm1,-0.599 (inactive)
12,GGGAUGUAUUAGUGAAAGGTT against Dmpk,0.368 (inactive)
13,GGGUCCUAAGGGAUUUAUUTT against Klf16,-0.49 (inactive)
14,GGCAUCUUCAUCAAGGAUUTT against Sf3a1,-1.1 (inactive)
15,GCAUGUGUCAAGAUGUCUGTT against Tec,1.36 (inactive)
16,GGAACAGAAGUCAAGUGGATT against Acsm5,2.69 (active)
17,GGAGAACACUUUAAUGCUGTT against Ovch2,0.00992 (inactive)
18,GCUCUCGUAGACUGCUAUATT against Ppp1r14c,2.13 (active)
19,CCGACAGCUCUAAAGGAACTT against Celf6,0.838 (inactive)
20,GCAGAAAUGUCCAUCCAAATT against Sprr2k,2.36 (active)
21,GGUUCAAGUGACCAAGUUCTT against Odf3,-0.487 (inactive)
22,CCUGGUAAAAGACUGGGCUTT against Dnal1,1.76 (inactive)

row,Sequence,z-score
1,CCCAGGUAGAGACAUUGCUTT against 6330444E15Rik,-1.89 (inactive)
2,GCAUCCACCUCAACGAUAUTT against Dlg3,-1.33 (inactive)
3,CCUGGUCACUCCAAACCCATT against Zfp950,-2.11 (active)
4,GGAAAACUAACCAAAAUAGTT against F3,1.45 (inactive)
5,CCUCAAUUUCGAAGACCCUTT against Asb6,1.84 (inactive)
6,UCUCCUUCCUAACUUCAACTT against Tmem252,0.747 (inactive)
7,UAGUCACAAGGUUUGAAACTT against Fbxw24,-0.822 (inactive)
8,GGUUAGAAAACAAUAUCAGTT against 9530053A07Rik,0.88 (inactive)
9,GGUAAUCCUGACUUCGUGGTT against Asb17,0.915 (inactive)
10,GGCACGAUUUGCUUAUUUUTT against Usf2,0.0682 (inactive)
11,GGGCAUACAUAUAACCUAUTT against Fermt2,-0.285 (inactive)
12,GCAUCAGAUUAUCUCACUGTT against Mtrf1l,0.261 (inactive)
13,GGAUUUUCCAGGCAUGAGGTT against Ehd3,-2.24 (active)
14,GCCUCUCUGGUGAACUUAGTT against Ccar1,0.0406 (inactive)
15,GUUCGCUGAACACGUCUUCTT against Hpcal1,0.549 (inactive)
16,GGCGAGCUGGACAGAUUUGTT against Nudt6,3.33 (active)
17,CGUGAUCGUGCGUUCCAACTT against Chrnb4,3.11 (active)
18,GGCAUUCAAACCUCUCGUGTT against Dcn,-0.921 (inactive)
19,GGCCGACAAUUUGUCAGUUTT against Uaca,-1.19 (inactive)
20,GGCUCCUACCAAUCUCACUTT against Calcr,-0.548 (inactive)
21,GGCCCUGUGUCAAAUCAGUTT against Zfand6,2.1 (active)
22,CGCAGUCAAAUUUGAAAGUTT against Car5b,0.775 (inactive)

row,Sequence,z-score
1,GCUCUGAUGGUCUACUGCUTT against Rgs3,-0.347 (inactive)
2,GGUAGUGAUCCUCAAAAAATT against Myc,1.84 (inactive)
3,GGAGGCUAUUACUGUUUAUTT against Fam107b,0.601 (inactive)
4,GGAAAAAUUGAAGUUGAUCTT against Iqcj,-1.35 (inactive)
5,CCACUUACAUGUCAGAUUATT against Slc30a6,1.09 (inactive)
6,GGACAAGAUUCUAAACUGCTT against Wdr37,1.03 (inactive)
7,GGCUGUUUCUGUCAUGGUUTT against Nup133,0.383 (inactive)
8,CCAGACUCCUCUUAGAAGGTT against Ankrd34c,0.73 (inactive)
9,GGUGAACGAUGUCAAUAAGTT against Pdxk,-0.318 (inactive)
10,GGAGUAUGUCCAUUGUCACTT against Vmn1r230,-2.54 (active)
11,GGUCGGCCAAUUACAAUGUTT against Eml4,2.16 (active)
12,GGGAAGAGCAUGUUUGCUGTT against Surf4,0.982 (inactive)
13,GCAUCGUUAUGCGCCUCACTT against Neurog2,0.297 (inactive)
14,CGAUCCUCAUCUUUAUAUATT against Agbl1,-0.33 (inactive)
15,GCAAACGGACACUUGGAAUTT against Hmx1,-0.9 (inactive)
16,GGGUCUUAUCUCGAUGAGGTT against Flt3l,-0.199 (inactive)
17,GCCUAUGACUACCUCGAGUTT against Rhob,-2.01 (active)
18,GGACUUCAACAAGACCAUCTT against Proser2,1.55 (inactive)
19,AAGGUGCAGAGUUACACGUTT against H2-T10,1.17 (inactive)
20,GGAAGCUUCAGGAGUAUAUTT against Sdc2,-0.326 (inactive)
21,CCCUAUUUGACAAAUUCCUTT against Cdo1,0.245 (inactive)
22,GCUCAGAGAUUAUGGCAUCTT against Snrnp25,0.687 (inactive)

row,Sequence,z-score
1,GCAAUGUGACCAAGACAAUTT against Prelid1,0.739 (inactive)
2,GCACAGCUUUUUGGAUCUGTT against Zfyve26,-0.75 (inactive)
3,GGACAACACAUUUGUGCUCTT against Sh2b2,0.209 (inactive)
4,GCGACUGUGGUGGUUACAUTT against Bcas2,0.444 (inactive)
5,GGGUAAGAGUUACAGAAUATT against Serpinb8,-0.0947 (inactive)
6,GGCUGCUACUUCAGACAGCTT against Pou6f2,-0.163 (inactive)
7,GGAACACUACCGUUUUGGGTT against Ehd2,2.55 (active)
8,CCUAGAGCUUUUCAGAAUATT against Rsl1d1,0.4 (inactive)
9,GGGCUUCACUUCCUUAGGATT against Cog3,0.0276 (inactive)
10,CGACACCUAAGUUCAGCACTT against Mief2,-1.91 (inactive)
11,GCAACUGGUGAUAAGGUGUTT against Flywch1,0.486 (inactive)
12,GCUGUUUUACCUUAAUCCCTT against Tnfsf18,0.601 (inactive)
13,GGGUCAUGGACAAUAGAAATT against Olfr52,-0.833 (inactive)
14,GCUCUCAGAUGACAUCACUTT against Supt5,-2.43 (active)
15,GGAAGUCUCUAUCCUGAACTT against Prss50,-0.24 (inactive)
16,CGAGAGGUUUGUCCAUAGATT against Tac4,-0.86 (inactive)
17,CCUGUUAUGACCGUUCAUGTT against Prpf4,0.551 (inactive)
18,GCAGACCAGACAGUAUUACTT against Zeb1,1.22 (inactive)
19,GGAGACUUCAGCACCUUUGTT against C4a,0.455 (inactive)
20,GGCCCAUUGUUUGAGCCCATT against A530013C23Rik,-0.961 (inactive)
21,GGAAGCUGUCUUCAAGUCCTT against Phf7,-1.3 (inactive)
22,GGUUAUCUCAAAACUCGACTT against Prox2,-0.119 (inactive)

row,Sequence,z-score
1,GCUGGCUAUACUUUACAACTT against Prkg1,2.11 (active)
2,CGAGCUUAUCAUCAGCGACTT against Polr2f,-2.74 (active)
3,GCGUAGCUGUAGUGAACCATT against Erh,1.78 (inactive)
4,CCAUUAAUAAAGCGUGGGUTT against Cacybp,0.562 (inactive)
5,GGCACAAUUAGCUAAGAAUTT against Abi3bp,-1.87 (inactive)
6,GGAAAGGAAAAUCAACUUCTT against Usp14,0.0989 (inactive)
7,CCUAUGUGCGUUCCAAGCATT against Eif5b,-0.432 (inactive)
8,GGUCUACUUUUACGUCUCCTT against Nfatc4,-0.339 (inactive)
9,CCAAUUACGGAGAUUGGAATT against Tspan6,-0.803 (inactive)
10,GGGCCAAUUCUGAAACUUGTT against Il1f5,0.669 (inactive)
11,CCAGUGGAAAUAACUUGUGTT against Fam53a,1.58 (inactive)
12,GGACAAGAGAACAACUAGUTT against Mrtfb,0.0162 (inactive)
13,GGCCAGGAAAGAUACAGGATT against Rab3c,0.486 (inactive)
14,CGAGAAGGGAUUUUAGAAGTT against A830018L16Rik,-0.92 (inactive)
15,GGAGUCUUGGCCCUUUAAUTT against Zcchc12,-1.09 (inactive)
16,CCUGGCACUCAUAGUAUACTT against Tm6sf2,-2.33 (active)
17,GCGGCAUCUACUUAAUAUGTT against Acer2,2.12 (active)
18,GCCUCUUAGUAGAGACAGUTT against Naa80,-0.725 (inactive)
19,GGAGCUGUAUGACCAUGCCTT against Rab25,-2.03 (active)
20,GGGAUUUGUAUGAUGAUAATT against Sf3a3,-1.79 (inactive)
